Screening results (PubChem BioAssay)
This is a sample that favours compounds with a hit; in the whole collection about 20% have one here.
Pf growth 48h = P. falciparum growth inhibition at 48 hours (one generation); Potency, µM (titrated, usually from 28.7 µM), most hits filed as inhibitors; P. falciparum luciferase growth in erythrocytes, 48 h; 310,000 compounds, 5.9% hits; AID 504832
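Luciferase-expressing P. falciparum in infected erythrocytes (2% hematocrit, 0.1% parasitemia final) in RPMI 1640/0.5% Albumax were exposed to compound for 48 hours at 37 C, 5% CO2; growth read as luminescence.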
HCMV inh = human cytomegalovirus inhibition; HFF cells, HCMV-luciferase reporter, 72 h; hits give low values; activity change, negative = inhibition, % at 57.5 µM; 410,000 compounds, 4.5% hits; in the data active = activity change below about -60%; inconclusive = no clear call, values can overlap the other calls; inactive = above about -39%
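Screen run at 2 compound doses on HFFs infected with reporter HCMV, MOI 1 PFU/cell. Luciferase activity from cell lysates at 72 h post infection gave inhibition relative to buffer-only and Salinomycin wells.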
Shiga inhibitor = blocks Shiga toxin action in Vero cells; Vero cells, Shiga toxin protein synthesis inhibition reporter; inhibition, % at 38.7 µM; 290,000 compounds, 9.2% hits; in the data active = inhibition mostly above about 28%, no sharp cut-off; inactive = mostly below about 43%
CHX counter = counter-screen hit for Shiga toxin inhibitors, cycloheximide; cell reporter, cycloheximide protein synthesis inhibition counterscreen; max response, %; 300,000 compounds, 12% hits; AID 2314; in the data active = max response mostly above about 13%, no sharp cut-off; inactive = mostly below about 14%; note: read at 38.3 µM for the half of the compounds with a filed dose
Pf growth 96h = inhibits malaria parasite growth, 96 h. P. falciparum luciferase reporter growth, 96 h. Potency, µM (doses to about 28.7 µM), actives largely listed as inhibitors. 320,000 compounds, 6.9% hits. AID 504834
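Erythrocytes infected with luciferase-expressing P. falciparum were dispensed at 2% hematocrit and 0.05% parasitemia (final), then incubated with compounds 96 hours at 37 C in 5% CO2. Luminescence after detection reagent addition reported growth.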
Large screens that a line does not name were inactive. Unless noted, calls come from the whole dose curve; as a rule, active = well fitted inhibition curve with a large enough effect; inconclusive = small, poorly fitted or top-dose-only effect, or another doubt; inactive = no such curve, though single readings can be large or run the other way.

Cc1sc(NC(=O)c2ccco2)c(C(c2cccnc2)N2CCN(c3ccc(F)cc3)CC2)c1C (stereo not given)	Pf growth 48h 2.1µM, HCMV inh -100, Pf growth 96h inconclusive
CCCc1nc2ccccc2c(C(=O)OCC(=O)N2CCc3ccccc32)c1CC	Pf growth 48h inconclusive, Pf growth 96h 8.3µM
COc1ccc(CCn2c(-c3cccc([N+](=O)[O-])c3)nc3nc4ccccc4nc32)cc1	none (no result: Pf growth 48h, Shiga inhibitor, CHX counter, Pf growth 96h)
CC(C)Oc1ccc(CCC(=O)N/N=C/c2ccc3c(c2)OCO3)cc1	none (no result: Pf growth 48h)
CC(NC1=CC(=O)c2cccnc2C1=O)C(O)c1ccccc1 (stereo not given)	HCMV inh -99 (no result: Pf growth 48h, Shiga inhibitor, CHX counter, Pf growth 96h)
COc1ccccc1-n1nc(C)c(-c2ccccc2)c1N	none
C/C(=N\NC(=O)c1ccc(F)cc1)c1ccc(NC(=O)Cc2ccccc2)cc1	Shiga inhibitor 90, CHX counter 41, Pf growth 96h inconclusive
O=c1c2ccccc2cnn1-c1ccc(Cl)cc1	Shiga inhibitor 93, CHX counter 36
O=C(Nc1nc(-c2ccccc2)cs1)C1c2ccccc2Oc2ccccc21	Pf growth 48h 11.7µM, Pf growth 96h 10.4µM
CCC(Sc1nc2ncccc2[nH]1)C(=O)Nc1ccccc1F (stereo not given)	none (no result: Pf growth 48h, Shiga inhibitor, CHX counter, Pf growth 96h)
CCN(Cc1ccccc1)C(c1ccncc1)c1nnnn1C(C)(C)C (stereo not given)	Pf growth 48h inconclusive
Cc1cc(C(F)(F)F)n2nc(-c3cnn(C)c3C(F)(F)F)c(Cl)c2n1	Pf growth 48h 3.3µM, Pf growth 96h inconclusive
c1ccc(-c2nn(-c3ccccc3)[n+](-c3ccccc3)n2)cc1	HCMV inh -95 (no result: Pf growth 48h, Shiga inhibitor, CHX counter, Pf growth 96h)
Cc1ccc(N2C(=O)c3ccc(C(=O)N4CCN(c5ccccc5F)CC4)cc3C2=O)cc1	Pf growth 96h 9.3µM
CC(C)c1ccc(NC(=O)Cn2c(=O)oc3ccccc32)cc1	HCMV inh inconclusive, Shiga inhibitor 31.8
COc1ccc(NC(=O)Nc2ccon2)cc1OC	none
COc1ccc(/C(C)=N/NC(=O)CNC(=O)COc2ccccc2)c(OC)c1	none
CCC(C(=O)NCCc1ccc(Cl)cc1)n1nc(C)c2c(C)n(-c3ccccc3)nc2c1=O (stereo not given)	none (no result: Pf growth 48h, Shiga inhibitor, CHX counter, Pf growth 96h)
CC(c1ccccc1)n1c(Cn2ncc3ccccc3c2=O)n[nH]c1=S (stereo not given)	HCMV inh inconclusive
CC(C)Oc1ccc(CNC(=O)C2CCN(c3nc4ccccc4nc3C(F)(F)F)CC2)cc1	none (no result: Pf growth 48h, Shiga inhibitor, CHX counter, Pf growth 96h)
Cn1c(SC/C=C/c2ccccc2)nnc1-c1ccco1	Pf growth 48h inconclusive, HCMV inh inconclusive (no result: Pf growth 96h)
Cc1ccc(NC(=O)CSC2=C(C#N)C(c3ccco3)C3=C(CCCC3=O)N2)cc1 (stereo not given)	Pf growth 48h inconclusive, CHX counter 18.6
C[C@H]1[C@@H](NC(=O)Nc2cccc(C#N)c2)CC[C@@]23CCCN2C(=O)CCC[C@@H]13	none (no result: Pf growth 48h, Shiga inhibitor, CHX counter, Pf growth 96h)
O=c1[nH]cnc2cc(-c3ccccc3)sc12	Shiga inhibitor 118, CHX counter 48, Pf growth 96h inconclusive
O=C(C1=C[C@H](C2CC2)C[C@H](OCc2ccc(CO)cc2)O1)N1CCN(Cc2ccc3c(c2)OCO3)CC1	Pf growth 48h inconclusive, Pf growth 96h inconclusive
COc1ccc(NC(=O)Nc2ccc(F)c(Cl)c2)cc1	HCMV inh inconclusive, Shiga inhibitor 91, CHX counter 65
COc1ccc(-c2c(C)nn3c(NC4CCCC4)cc(C)nc23)cc1OC	Pf growth 48h inconclusive, HCMV inh inconclusive, Pf growth 96h inconclusive
CC(=O)Nc1ccc(-c2noc(-c3csc([C@@H]4C[C@H](O)[C@@H](CO)O4)n3)n2)cc1	none (no result: Pf growth 48h, Shiga inhibitor, CHX counter, Pf growth 96h)
Cc1nc(S(=O)(=O)Nc2ccccc2C(=O)NCC2CC2)cn1C	Pf growth 48h 3.29µM
CCc1nc(N2CCCC2)c(C#N)c2c1CCCC2	HCMV inh -80 (no result: Pf growth 96h)
Cc1ccnc(-n2c(C)nc3ccccc3c2=O)c1	CHX counter 12
COc1ccccc1NC(=O)C(=O)N/N=C/c1cccs1	Shiga inhibitor 99, CHX counter 38
O=C(O)c1ccc(S(=O)(=O)Nc2ccc(O)c(Sc3nc4ccccc4s3)c2)cc1	none
Oc1[nH]c2ccccc2c1N=Nc1ccccc1Cl	none (no result: Pf growth 48h, Shiga inhibitor, CHX counter, Pf growth 96h)
CSc1ccccc1NC(=O)c1ccc(Cl)s1	CHX counter 30 (no result: Pf growth 96h)
CC(C)(C)[C@@H]1C=C(C(=O)N2CCN(Cc3ccccc3)CC2)O[C@H](OCc2ccc(CO)cc2)C1	Pf growth 48h inconclusive, Pf growth 96h 15µM
CN1CCCN(C(=O)/C=C/c2ccc(Cl)cc2Cl)CC1	HCMV inh -61.8, CHX counter 25.0
COc1cc(NCCCC(C)N)c2ncccc2c1 (stereo not given)	Pf growth 48h 0.26µM, HCMV inh -107, Pf growth 96h 0.85µM
c1cc(CN2CCCNCCNCCCNCC2)ccc1CN1CCCNCCNCCCNCC1	none (no result: Pf growth 48h, HCMV inh, Pf growth 96h)
O=c1c2[nH]cnc2n(-c2cccc(Br)c2)c(=O)n1Cc1ccccc1	none
CC[C@]12c3[nH]c4ccc(OC)cc4c3CCN1C(=O)C(CC(=O)NCCCOC)C[C@@H]2C(=O)N1CCN(C(=O)C2CC2)CC1 (stereo not given in full)	none (no result: Pf growth 48h, Shiga inhibitor, CHX counter, Pf growth 96h)
COc1ccc(NC(=O)CSc2nc3c(c(=O)n2-c2ccc(C)cc2)SCC3)c(OC)c1	Pf growth 48h inconclusive, Pf growth 96h inconclusive
O=C(NCCN1CCCCC1)[C@H]1[C@H](CO)[C@H]2Cn3c(cccc3=O)[C@@H]1N2C(=O)C1CC1	none (no result: Pf growth 48h, Shiga inhibitor, CHX counter, Pf growth 96h)
COc1cc(OC)c(N(C)C(=O)c2sc3nc4n(c(=O)c3c2C)CCCCC4)cc1Cl	none (no result: Pf growth 48h, Shiga inhibitor, CHX counter, Pf growth 96h)
Cc1ccc(C(=O)Nc2ccn(Cc3ccc(F)cc3)n2)o1	Shiga inhibitor 56, CHX counter 25
CCCCc1cc(=O)oc2cc(C)c3c(C)coc3c12	none (no result: Pf growth 48h, Shiga inhibitor, CHX counter, Pf growth 96h)
CCc1ccc(OC(=O)Nc2ccccc2)cc1	CHX counter 13
CCOc1ccc(CCn2c(-c3ccco3)nc3ccccc3c2=O)cc1OCC	HCMV inh -76, Pf growth 96h inconclusive (no result: Pf growth 48h)
CCCC(=O)Nc1ccc2nn(-c3ccc(OC)cc3)nc2c1	CHX counter 41 (no result: Shiga inhibitor)
CCOc1ccc(NC(=O)Cn2cc(C(=O)c3ccc(OC)cc3)c(=O)c3cc4c(cc32)OCO4)cc1	none (no result: Pf growth 48h, Shiga inhibitor, CHX counter, Pf growth 96h)
CCN(CC)C(=O)c1sc(N2C(=O)Nc3ccccc3N2O)c(C(=O)OC)c1C	none
COc1cccc(NC(=O)N2CCN(c3nc(-c4cccc(OC)c4)cs3)CC2)c1	Pf growth 48h inconclusive, HCMV inh -71, Pf growth 96h inconclusive
Cc1cc(C)cc(N2C(=O)CC(Sc3ccccc3C(=O)O)C2=O)c1 (stereo not given)	none
CCCCCCN(C(=O)CCCCCN1C(=O)NC(c2ccc([N+](=O)[O-])cc2)C(C(=O)OCc2ccccc2)=C1C)C(C(=O)NCCCC)c1ccc(OCC(=O)OC)c(C(=O)OC)c1 (stereo not given)	Pf growth 48h 1.85µM, HCMV inh inconclusive, Pf growth 96h 3.29µM
Cc1ccc(C(=O)NC(=S)N2CCN(c3cc(C)ccc3C)CC2)cc1	Pf growth 48h inconclusive, Shiga inhibitor 49, CHX counter 38
CCC(=O)N1CCCN(S(=O)(=O)c2ccc(C)cc2)C1c1ccc(OC)cc1 (stereo not given)	Pf growth 48h 13µM
Cc1cc(C)cc(NC(=O)Cn2c(=O)oc3cc(S(=O)(=O)N4CCCC4)ccc32)c1	none (no result: Pf growth 48h, Shiga inhibitor, CHX counter, Pf growth 96h)
COc1ccc(C(=O)Nc2ccccc2C(=O)NC(Cc2ccc(O)cc2)C(=O)NNC(=O)c2ccc(C)cc2)cc1 (stereo not given)	Pf growth 48h inconclusive, Pf growth 96h inconclusive
COC(=O)c1cc(NC(=O)c2cccc([N+](=O)[O-])c2C)ccc1Cl	none
CC1CCc2nc3ccccc3c(C(=O)OCC(=O)N3CCc4ccccc43)c2C1 (stereo not given)	Pf growth 48h 8.3µM, Pf growth 96h inconclusive
N#CC1=C(SCC(=O)c2ccc(Cl)cc2)NC2=C(C(=O)CCC2)C1c1ccco1 (stereo not given)	Pf growth 48h inconclusive
COc1cc(C)c(/C=C(\C#N)C(=O)Nc2cccc(C)c2)cc1C(C)C	none
CC(C)Oc1ccc(F)cc1-c1cc(C(=O)NCc2cccs2)[nH]n1	none (no result: Pf growth 48h, Shiga inhibitor, CHX counter, Pf growth 96h)
O=C(Cn1cnc2c(oc3ccccc32)c1=O)c1ccccc1	Shiga inhibitor 53, CHX counter 54
